21 compounds from PubChem BioAssay can be followed below.

Values joined by “and” are separate entries in the source; they are usually repeats but may differ in a detail not shown here. Equal values may be shown once. Values without a mark were called inactive. For part of these data: Measured potencies and affinities stand elsewhere. Active and inactive are the calls of the source. Unless noted, no rule for the calls is given here.

Experiment [1] can be described thus: antimalarial activity against Dd2 strain (AID 2302;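 active = growth inhibition above 50% at the single 2 µM test dose, taken to imply half-maximal potency below 2 µM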;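 also: 0% = DMSO untreated growth and 100% = chloroquine plus artemisinin killed control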). Conditions: P. falciparum Dd2 in RBCs, LDH growth readout, 72 h; at 2 µM; stronger effect = higher value.
The nature of experiment [2]: human hepatoma cell viability loss – ATP luminescence, cytotoxicity control for P. falciparum antimalarial project, primary screen (AID 2303;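 active = inhibition above 50%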;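 also: 0% = DMSO wells and 100% = digitonin-killed cells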). Conditions: HepG2 viability, 24-48 h, at 10 µM, stronger effect = higher value.
The target in experiment [3] is L-lactate dehydrogenase (Plasmodium falciparum (isolate CDC / Honduras)) (UniProt Q27743). Put plainly: PfLDH activity inhibition – cell lysate, 3D7 strain, counter-screen for P. falciparum growth inhibition project (AID 2304).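 Also: 0% = vehicle and 100% = reference inhibitor.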 Conditions: P. falciparum 3D7 crude extract, LDH APAD/NBT absorbance; at 2 µM; stronger effect = higher value.
Experiment [4] can be described thus: inhibition of 3D7 malaria parasite growth – strain 3D7 (AID 2306).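 Also: 0% = DMSO wells and 100% = chloroquine plus artemisinin control wells.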 As to conditions: P. falciparum 3D7 erythrocytic growth, LDH absorbance, 72 h; at 2 µM; stronger effect = higher value.
Experiment [5] deals with Calcium-dependent protein kinase 1 (Plasmodium falciparum (isolate 3D7)) (UniProt P62344). Put plainly: PfCDPK1 kinase inhibitors, biochemical, TCAMS library (AID 1159585; cut-off not given, nearly all actives have IC50 up to about 0.98 µM;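 also: inhibitors leave more ATP so luminescence rises with inhibition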). As to conditions: recombinant PfCDPK1, Kinase-Glo ATP depletion luminescence. For orientation: Kinase-Glo measures the ATP left after a reaction by luminescence.
For experiment [6], the target named is Plasmodium falciparum protein kinase 6 (PK6, PF3D7_1337100) (UniProt Q8IDW1). Put plainly: PfPK6 kinase inhibitors, biochemical, TCAMS library (AID 1159586). Conditions: recombinant PfPK6, Kinase-Glo ATP depletion luminescence.
Experiment [7] addresses Protein kinase 7 (PK7), Plasmodium falciparum 3D7 (PF3D7_0213400) (UniProt Q7YTF7). Put plainly: inhibition of Plasmodium PK7 catalytic activity – biochemical, TCAMS antimalarial set, Kinase-Glo luminescence (AID 1159587). Conditions: recombinant PfPK7, Kinase-Glo ATP depletion luminescence.
Experiment [8] concerns the target Calcium-dependent protein kinase 4 (Plasmodium falciparum (isolate 3D7)) (UniProt Q8IBS5). Put plainly: PfCDPK4 kinase inhibitors, biochemical, TCAMS library (AID 1159588; cut-off not given, nearly all actives have IC50 up to about 0.91 µM). Conditions: recombinant PfCDPK4, Kinase-Glo ATP depletion luminescence.

The term inhibition denotes the change of the read-out against control, counted positive when it falls.

Sequence of Calcium-dependent protein kinase 1 (Plasmodium falciparum (isolate 3D7)) (P62344 whole entry, looked up): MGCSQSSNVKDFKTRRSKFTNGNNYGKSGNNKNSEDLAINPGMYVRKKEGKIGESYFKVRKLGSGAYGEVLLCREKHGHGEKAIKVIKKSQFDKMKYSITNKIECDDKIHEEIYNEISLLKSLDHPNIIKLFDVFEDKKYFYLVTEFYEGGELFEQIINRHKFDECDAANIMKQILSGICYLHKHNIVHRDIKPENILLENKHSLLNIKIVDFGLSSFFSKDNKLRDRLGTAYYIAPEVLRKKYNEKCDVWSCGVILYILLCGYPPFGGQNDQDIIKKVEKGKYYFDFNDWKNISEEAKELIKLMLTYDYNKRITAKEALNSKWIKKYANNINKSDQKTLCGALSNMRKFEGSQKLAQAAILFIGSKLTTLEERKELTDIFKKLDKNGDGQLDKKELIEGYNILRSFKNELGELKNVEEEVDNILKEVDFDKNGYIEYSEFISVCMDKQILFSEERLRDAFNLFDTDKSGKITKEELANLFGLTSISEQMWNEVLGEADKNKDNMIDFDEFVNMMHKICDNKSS
Sequence of Calcium-dependent protein kinase 4 (Plasmodium falciparum (isolate 3D7)) (Q8IBS5 whole entry, looked up): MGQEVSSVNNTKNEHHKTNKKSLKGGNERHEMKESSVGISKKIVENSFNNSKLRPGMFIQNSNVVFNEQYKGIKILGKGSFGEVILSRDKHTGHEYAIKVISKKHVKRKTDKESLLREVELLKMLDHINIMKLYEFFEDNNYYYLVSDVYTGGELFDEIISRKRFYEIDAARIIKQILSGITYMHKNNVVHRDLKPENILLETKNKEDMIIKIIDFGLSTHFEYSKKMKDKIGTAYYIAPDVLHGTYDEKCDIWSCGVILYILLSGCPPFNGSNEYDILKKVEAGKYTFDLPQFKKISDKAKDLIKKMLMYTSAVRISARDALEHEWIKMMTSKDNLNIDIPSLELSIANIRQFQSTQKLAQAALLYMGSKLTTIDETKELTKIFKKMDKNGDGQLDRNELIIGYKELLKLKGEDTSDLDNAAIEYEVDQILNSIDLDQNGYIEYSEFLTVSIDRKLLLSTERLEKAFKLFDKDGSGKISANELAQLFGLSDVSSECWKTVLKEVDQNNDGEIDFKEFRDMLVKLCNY
Sequence of Protein kinase 7 (PK7), Plasmodium falciparum 3D7 (PF3D7_0213400) (Q7YTF7 1-343): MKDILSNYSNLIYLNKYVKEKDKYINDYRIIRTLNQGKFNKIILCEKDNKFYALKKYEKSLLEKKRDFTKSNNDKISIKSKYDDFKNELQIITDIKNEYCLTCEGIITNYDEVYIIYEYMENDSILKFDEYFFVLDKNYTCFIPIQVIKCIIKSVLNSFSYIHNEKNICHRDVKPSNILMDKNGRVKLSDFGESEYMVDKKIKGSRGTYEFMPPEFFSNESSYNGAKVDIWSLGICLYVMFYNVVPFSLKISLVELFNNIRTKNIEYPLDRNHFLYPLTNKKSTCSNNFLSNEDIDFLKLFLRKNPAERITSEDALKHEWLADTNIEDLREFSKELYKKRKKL
Sequence of L-lactate dehydrogenase (Plasmodium falciparum (isolate CDC / Honduras)) (Q27743 whole entry, looked up): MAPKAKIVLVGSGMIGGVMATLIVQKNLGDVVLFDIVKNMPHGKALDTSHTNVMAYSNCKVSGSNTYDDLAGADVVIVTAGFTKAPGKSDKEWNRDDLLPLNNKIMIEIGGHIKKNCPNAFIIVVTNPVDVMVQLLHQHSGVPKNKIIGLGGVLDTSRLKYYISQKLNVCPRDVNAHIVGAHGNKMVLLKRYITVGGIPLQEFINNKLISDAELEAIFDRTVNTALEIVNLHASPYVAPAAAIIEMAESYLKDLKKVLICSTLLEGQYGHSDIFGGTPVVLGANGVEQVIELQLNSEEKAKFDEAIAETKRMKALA
Sequence of Plasmodium falciparum protein kinase 6 (PK6, PF3D7_1337100) (Q8IDW1 1-305): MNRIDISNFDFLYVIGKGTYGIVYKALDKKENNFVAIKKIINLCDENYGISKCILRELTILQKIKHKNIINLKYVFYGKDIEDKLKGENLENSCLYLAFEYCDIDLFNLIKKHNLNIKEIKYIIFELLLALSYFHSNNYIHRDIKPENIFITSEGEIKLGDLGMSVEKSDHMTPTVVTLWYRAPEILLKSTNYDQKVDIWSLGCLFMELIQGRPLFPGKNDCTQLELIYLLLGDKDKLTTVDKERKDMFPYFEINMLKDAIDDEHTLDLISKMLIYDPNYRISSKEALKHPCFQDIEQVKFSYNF

Turning to `O=C1Nc2cccc3c2C1(CCCCCN1CC=C(c2c[nH]c4ccccc24)CC1)CCC3` (stereo not drawn), the growth inhibition in experiment [1] is 89% (active); in experiment [4] it was 94% (active). Further, the inhibition is 2% in experiment [2] and 3% in experiment [3]. In addition, the result in experiment [5], in experiment [6], in experiment [7] and in experiment [8] was inactive.
As to `CC(=O)C1(c2ccccc2)CCN(CCC2(c3ccc(Cl)c(Cl)c3)CN(C(=O)Nc3cc(F)cc(F)c3)CCO2)CC1` (stereo not drawn), the growth inhibition in experiment [1] is 20%; in experiment [4], 86% (active). Besides, the inhibition in experiment [2] is 2%; in experiment [3], -1%. The result in experiment [5], in experiment [6], in experiment [7] and in experiment [8] was inactive.
In the case of `CC(C)CN1CCC(N(C)c2cc(NC(=O)c3cccc(F)c3)ccn2)CC1`, the growth inhibition in experiment [1] was 10%; in experiment [4], 97% (active). The inhibition was 8% in experiment [2] and -1% in experiment [3]. In addition, the outcome in experiment [5], in experiment [6], in experiment [7] and in experiment [8] was inactive.
Regarding `CN1CC=C(c2c[nH]c3ccc(OCc4ccccc4)cc23)CC1`, the growth inhibition is 97% (active) in experiment [1] and 95% (active) in experiment [4]. The inhibition in experiment [2] and in experiment [3] was -2% throughout. The outcome in experiment [5], in experiment [6], in experiment [7] and in experiment [8] was inactive.
In the case of `O=C(NC1CCN(CC2(c3ccc(Cl)cc3)CCC2)CC1)c1cscn1`, the growth inhibition in experiment [1] was 95% (active); in experiment [4] it was 98% (active). Further, the inhibition is -2% in experiment [2] and -1% in experiment [3]. In addition, the result in experiment [5], in experiment [6], in experiment [7] and in experiment [8] was inactive.
For `NC(=O)CN1CC=C(c2c[nH]c3ccc(Br)cc23)CC1`, the results for the growth inhibition in experiment [1] and in experiment [4] were 0% and 83% (active), respectively. Also, the inhibition in experiment [2] is 30%; in experiment [3], -12%. In addition, the result in experiment [5], in experiment [6], in experiment [7] and in experiment [8] was inactive.
As for `COC(C(=O)OCCC1CCCN1C)(c1ccccc1)C1CCCCC1` (stereo not drawn), the growth inhibition is 5% in experiment [1] and 100% (active) in experiment [4]. The inhibition in experiment [2] was 3%; in experiment [3], 4%. The result in experiment [5], in experiment [6], in experiment [7] and in experiment [8] was inactive.
As to `O=C(CNC1CCCCC1)c1ccc(O)c(O)c1`, the growth inhibition in experiment [1] was 99% (active); in experiment [4], 102% (active). Moreover, the inhibition is 61% (active) in experiment [2] and 4% in experiment [3]. Further, the outcome in experiment [5], in experiment [6], in experiment [7] and in experiment [8] was inactive.
In the case of `O=C(Nc1ccccc1OC(F)(F)F)NC1CCC(CN2CCC(c3c[nH]c4ccccc34)CC2)CC1` (stereo not drawn), the growth inhibition in experiment [1] was 60% (active) and 70% (active); in experiment [4], 101% (active) and 99% (active). Besides, the inhibition in experiment [2] was 33% and 35%; in experiment [3], 6% and 8%. The result in experiment [5], in experiment [6], in experiment [7] and in experiment [8] was inactive.
Take `COC(=O)C(C)(C)c1ccc(CC(C)NCC(O)c2cccc(C(F)(F)F)c2)cc1` (stereo not drawn): the values for the growth inhibition in experiment [1] and in experiment [4] were 98% (active) and 99% (active), respectively. For the same compound, the inhibition in experiment [2] was 6%; in experiment [3], -7%. Also, the result in experiment [5], in experiment [6], in experiment [7] and in experiment [8] was inactive.
For `CCN(Cc1ccccc1)CC(O)c1ccc(Cl)c(Cl)c1` (stereo not drawn), the growth inhibition in experiment [1] was 71% (active); in experiment [4], 96% (active). The inhibition in experiment [2] was 2%; in experiment [3], 1%. For the same compound, the result in experiment [5], in experiment [6], in experiment [7] and in experiment [8] was inactive.
Turning to `CC(=O)Nc1ccc(OCCN(CC(C)C)c2ccc(C#N)c(C(F)(F)F)c2)c(Cl)c1`, the growth inhibition in experiment [1] and in experiment [4] was 94% (active) each time. The inhibition is 13% in experiment [2] and 2% in experiment [3]. The result in experiment [5], in experiment [6], in experiment [7] and in experiment [8] was inactive.
As for `c1ccc2c(NCCCCCCNc3c4ccccc4nc4ccccc34)c3ccccc3nc2c1`, the growth inhibition in experiment [1] is 80% (active); in experiment [4], 99% (active). In addition, the inhibition in experiment [2] is 60% (active); in experiment [3], 3%. In addition, the outcome in experiment [5], in experiment [6], in experiment [7] and in experiment [8] was inactive.
As for `Cc1[nH]c2ccccc2c1C1=CCN(CCCCC23CCCc4cccc(c42)NC3=O)CC1` (stereo not drawn), the growth inhibition in experiment [1] is 91% (active); in experiment [4], 95% (active). Moreover, the inhibition in experiment [2] is 9%; in experiment [3], -4%. Moreover, the outcome in experiment [5], in experiment [6], in experiment [7] and in experiment [8] was inactive.
Take `O=C(Cc1cc(=O)oc2cc(O)ccc12)NC1CCC(CN2CCC(c3c[nH]c4ccccc34)CC2)CC1` (stereo not drawn): the growth inhibition in experiment [1] is -10%; in experiment [4], 96% (active). The figures for the inhibition in experiment [2] and in experiment [3] were 5% and -1%, respectively. The outcome in experiment [5], in experiment [6], in experiment [7] and in experiment [8] was inactive.
In the case of `COc1ccc(F)cc1-c1csc(N(c2ccc(F)cc2)C2CCNCC2)n1`, the figures for the growth inhibition in experiment [1] and in experiment [4] were -3% and 94% (active), respectively. The inhibition in experiment [2] is 15%; in experiment [3], -1%. For the same compound, the result in experiment [5], in experiment [6], in experiment [7] and in experiment [8] was inactive.
Take `COc1cc(CN2CCN(c3ccnc(N(C)C4CCN(C)CC4)n3)CC2)cc(Cl)c1O`: the results for the growth inhibition in experiment [1] and in experiment [4] were 63% (active) and 94% (active), respectively. Also, the figures for the inhibition in experiment [2] and in experiment [3] were 11% and -5%, respectively. Further, the result in experiment [5], in experiment [6], in experiment [7] and in experiment [8] was inactive.
As for `CC(Cc1ccc(SC(C)(C)C)cc1)NCC(O)c1cccc(Cl)c1` (stereo not drawn), the growth inhibition in experiment [1] and in experiment [4] was 99% (active) throughout. Moreover, the inhibition in experiment [2] was 14%; in experiment [3], -7%. The outcome in experiment [5], in experiment [6], in experiment [7] and in experiment [8] was inactive.
In the case of `CC[C@H]1CN2CC[C@H]1C[C@H]2[C@H](O)c1cc(-c2cccc(F)c2)nc2ccc(OC)cc12`, the values for the growth inhibition in experiment [1] and in experiment [4] were 97% (active) and 99% (active), respectively. Further, the inhibition is 34% in experiment [2] and 5% in experiment [3]. The outcome in experiment [5], in experiment [6], in experiment [7] and in experiment [8] was inactive.
As to `CCCCCc1cc(O)c2c(c1)OC(C)(C)c1ccncc1-2`, the growth inhibition in experiment [1] is 57% (active); in experiment [4], 99% (active). In addition, the inhibition in experiment [2] was -5%; in experiment [3], -1%. Further, the result in experiment [5], in experiment [6], in experiment [7] and in experiment [8] was inactive.
On to `CCCCCCCSc1ccc(CC(C)NCC(O)c2cccc(Cl)c2)cc1` (stereo not drawn), for which the growth inhibition is 99% (active) in experiment [1] and 100% (active) in experiment [4]. The values for the inhibition in experiment [2] and in experiment [3] were 94% (active) and -3%, respectively. In addition, the result in experiment [5], in experiment [6], in experiment [7] and in experiment [8] was inactive.
